This is a sample that favours compounds with a hit; in the whole collection about 1.7% have one here.
RecA splice inh: blocks M. tuberculosis RecA intein splicing; 290,000 compounds, 0.75% hits; cell-free RecA intein splicing, fluorescence; AID 2221; inhibition, % (no concentration beside the values); in the data active = inhibition above about 30%; inconclusive = no clear call, values can overlap the other calls;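 also: 0% = vehicle wells and 100% = reference inhibitor control wells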
Target sequence (P9WHJ3 whole entry, looked up, canonical isoform): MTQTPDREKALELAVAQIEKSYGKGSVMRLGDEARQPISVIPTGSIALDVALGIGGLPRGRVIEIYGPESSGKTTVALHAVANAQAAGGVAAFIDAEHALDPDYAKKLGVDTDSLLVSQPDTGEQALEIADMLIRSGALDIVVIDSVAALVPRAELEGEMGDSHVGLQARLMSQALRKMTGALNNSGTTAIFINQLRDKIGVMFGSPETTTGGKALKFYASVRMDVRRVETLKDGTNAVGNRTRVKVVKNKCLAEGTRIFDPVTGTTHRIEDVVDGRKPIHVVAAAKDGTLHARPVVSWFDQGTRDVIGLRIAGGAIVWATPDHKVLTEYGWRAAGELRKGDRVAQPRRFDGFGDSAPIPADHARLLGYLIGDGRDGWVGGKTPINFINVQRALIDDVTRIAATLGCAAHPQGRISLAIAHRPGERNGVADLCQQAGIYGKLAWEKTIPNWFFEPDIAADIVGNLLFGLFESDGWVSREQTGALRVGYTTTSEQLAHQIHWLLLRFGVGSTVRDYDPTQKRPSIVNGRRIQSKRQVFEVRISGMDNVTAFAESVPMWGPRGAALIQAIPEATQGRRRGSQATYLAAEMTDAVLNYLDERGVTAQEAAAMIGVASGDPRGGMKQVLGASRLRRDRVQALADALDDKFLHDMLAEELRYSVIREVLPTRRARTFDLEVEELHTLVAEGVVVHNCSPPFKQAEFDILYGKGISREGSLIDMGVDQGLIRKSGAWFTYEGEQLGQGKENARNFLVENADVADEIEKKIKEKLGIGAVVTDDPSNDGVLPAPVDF
Mtb betalactam: beta-lactam sensitization of Mtb H37Rv; M. tuberculosis H37Rv growth with meropenem, percent inhibition; inhibition, % at 25 µM; 330,000 compounds, 0.27% hits; AID 434955; call rule not given here;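 also: growth measured after seven days incubation then overnight dye step; 0% = bacteria only wells and 100% = bacteria with antibiotic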
PfHsp40 rescue: rescue of PfHsp40-mediated yeast toxicity; S. cerevisiae expressing PfHsp40, growth rescue, ATP luminescence; growth rescue, % at 12.5 µM; 340,000 compounds, 0.68% hits; in the data active = growth rescue above about 28%, passing the limit was not always enough; inconclusive = no clear call, values can overlap the other calls;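 also: yeast W303a lacking pdr1 and pdr3 grown in galactose medium; growth measured after three days at 30 °C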
Mtb hypoxia inh: reduces hypoxia-regulated biosensor signal in M. tuberculosis. 300,000 compounds, 0.1% hits. AID 1159583. M. tuberculosis hypoxia-regulated fluorescent reporter, fluorescence. fluorescence inhibition, % (test concentration not listed); in the data active = fluorescence inhibition mostly above about 23%, no sharp cut-off; inactive = mostly below about 17%
CCHFV vOTU inh: blocks the CCHF virus ovarian tumor domain protease. 370,000 compounds, 0.55% hits. CCHFV vOTU protease, Pep-AMC fluorescence. inhibition, % at 11.5 µM. AID 651958; in the data active = inhibition above about 30%; also: 0% = vehicle wells with enzyme and 100% = no enzyme wells
* hit, by the source's call; ? = inconclusive; / = no result shown; ! = not confirmed by another sample.

SMILES	RecA splice inh	Mtb betalactam	PfHsp40 rescue	Mtb hypoxia inh	CCHFV vOTU inh
Cc1ccnc2nc(C(=O)NC3CCCc4ccccc43)nn12 (stereo unspecified)	-1	12	147*	16	-13
CCOC(=O)NNc1ccc2nonc2c1[N+](=O)[O-]	/	75	124*	/	/
COc1ccc(NC(=O)NNC(=O)c2cc3ccccc3cc2O)cc1	-16	-13	90*	10	3
COc1cc(/C=C/[N+](=O)[O-])ccc1OC(=O)c1cc2ccccc2oc1=O	/	1	118*	-10	5
O=C(CSc1ccc(-c2ccccn2)nn1)NCc1ccc(Cl)cc1	1	3	331*	11	-7
CC1NC(=O)C(CC(N)=O)NC(=O)c2cc([N+](=O)[O-])cc(I)c2OCCC(C(=O)NC(CC(=O)O)C(N)=O)NC1=O (stereo unspecified)	/	/	/	6	/
COC(=O)C1=C(c2cccc(C#N)c2)CC2CCC1N2C(=O)NCCNC(C)=O (stereo unspecified)	/	/	/	16	/
COc1ccc(C=NNC(=O)c2cccc(Br)c2)cc1CN1CCOCC1	/	/	/	-4	/
Cc1ccc(/C=C/C(=O)N2CCN(Cc3ccccc3)CC2)o1	-2	-1	0	59*	14
COc1ccc(N(C(=O)c2ccncc2)S(=O)(=O)c2ccccc2)cc1	10	7	340*	3	-5
CCCCCCNC(=O)CC(c1ccccc1)c1cc(Br)ccc1O (stereo unspecified)	29	-4	40*	/	24
CC1(C)C(O)CC[C@@]2(C)C1CC[C@]1(C)C2C(=O)C=C2C3C[C@@](C)(C(=O)O)CC[C@]3(C)CC[C@]21C (stereo partly specified)	/	/	/	-5	/
CCN1C(=O)C2C(c3ccc(-c4ccc(OC)cc4)c(OC)c3)N[C@@](Cc3ccccc3)(C(=O)OC)C2C1=O (stereo partly specified)	/	/	/	10	/
COc1ccc(NC(=S)N/N=C2\CC(C)(C)Oc3ccc(O)cc32)cc1	-15	3	39*	/	2
COc1cc(C=NNC(=O)c2sc(N)c(C#N)c2C)ccc1O	/	/	/	2	/
Cc1cccc(NC(=O)COc2ccc(C=Cc3[nH]c(=O)[nH]c(=O)c3[N+](=O)[O-])cc2)c1	/	/	/	-1	/
O=C(NCc1cccs1)C1CCN(S(=O)(=O)c2cccs2)CC1	-2	-5	-1	-8	-4
Cc1nonc1C(=O)NN=Cc1ccc([N+](=O)[O-])o1	/	/	/	23	/
O=C(NC(NC(=S)Nc1ccc(Cl)cc1Cl)C(Cl)(Cl)Cl)c1cccc([N+](=O)[O-])c1 (stereo unspecified)	37*	74	6	-9	-9
COc1ccc(C=NNC(=O)Cc2ccc(Cl)cc2)cc1OC	/	/	/	-5	/
COc1ccc(CCn2c(=N)c(C(=O)NCc3ccco3)cc3c(=O)n4ccccc4nc32)cc1OC	/	/	-1	-1	-4
CSc1nsc(NN=Cc2ccc3c(c2)OCO3)c1C#N	/	/	/	16	/
C=CCn1c(COc2ccccc2)nnc1SCC(=O)c1ccc(OC)cc1	/	/	/	/	11
CCC(/C=C1\Sc2ccc(OC)cc2N1CC)=C\c1sc2ccc(OC)cc2[n+]1CCCS(=O)(=O)[O-]	-4	9	1	68*	-9
Cc1ccc(C=NNC(=O)c2nnn(-c3nonc3N)c2-c2cccs2)cc1	/	/	/	12	/
SMILES	RecA splice inh	Mtb betalactam	PfHsp40 rescue	Mtb hypoxia inh	CCHFV vOTU inh
Cc1ccc(NC(=O)c2nc[nH]c2C(=O)NC(C)c2ccccc2)cc1 (stereo unspecified)	/	/	/	3	/
CCC(=NCc1ccccc1)c1c(C(F)(F)F)[nH]n(-c2nc3ccccc3s2)c1=O	1	8	1	12	3
CC(=O)Nc1ccc(-c2csc(N/N=C(/C)c3ccccc3)n2)cc1	8	19	90*	/	-13
CS(=O)(=O)N1c2cccc3cccc(c23)S1(=O)=O	-6	-2	48*	-11	13
Cc1ccc(-n2sc3ccccc3c2=O)cc1	-6	100	80*	11	11
Cc1ccc(S(=O)(=O)N2CCOCC2)cc1C(=O)OCC(=O)NC1CC1	/	-7	0	33*	-9
CCC(=O)Nc1ccc(SC#N)cc1C	-4	6	91*	13	-13
COC(=O)COc1ccc(C)cc1-n1nc2ccccc2n1	1	77	44*	4	5
O=C1c2ccccc2NC(c2ccc(-c3ccc(F)cc3)o2)N1O (stereo unspecified)	/	-3	168*	/	-5
Cc1cc2[nH]c3c(c[n+](C)c4ccccc34)c2cc1C	-12	100	0	64*	0
O=C1C=C(O)c2c(O)cc(O)c(O)c2C1=O	17	5	248*	/	12
CCOc1cc(C)c(Cl)cc1S(=O)(=O)NCc1ccco1	-1	1	-1	/	12
CCc1ccc(C(C)NC(=O)c2cc(C)oc2C)cc1 (stereo unspecified)	11	-3	47*	13	12
Cc1nccn1-c1c([N+](=O)[O-])c(=O)n(C)c2ccccc12	45*	5	-1	5	-14
CCCCC[C@@H](C)N1C[C@@H](COCc2ccccc2)Oc2cc(N3CC[C@H](O)C3)ccc2S1(=O)=O	/	/	/	/	25
C[C@]12C(=O)N(c3ccc(Br)cc3)C(=O)N1C1c3ccccc3OCC1C2c1ccccc1 (stereo partly specified)	/	/	/	-1	/
S=C(NN=Cc1ccccn1)N(Cc1ccccn1)Cc1ccccn1	/	/	1	/	-21
CC(=NNC(=O)C(O)(c1ccccc1)c1ccccc1)c1ccc(C)o1	/	/	/	6	/
O=C(Nc1c(-c2ccccc2)[nH][nH]c1=O)c1ccc2c(c1)OCO2	/	/	/	/	10
CC1CC2C3CCC4=CC(=O)C=C[C@]4(C)[C@@]3(Cl)C(O)C[C@]2(C)[C@@]1(OC(=O)c1ccco1)C(=O)CCl (stereo partly specified)	/	/	/	-8	/
COc1ccc(C(=O)NNC(=O)c2ccncc2)cc1[N+](=O)[O-]	-1	-8	-1	2	8
CC=CC(=O)N1CC2(CC(c3cccc(NC(=O)C(C)=CC)c3)=NO2)CC1C(N)=O (stereo unspecified)	/	/	/	0	/
CCCc1nnc(NC(=O)c2c(O)c3cccc4c3n(c2=O)CC4)s1	-1	100	/	56*	/
O=C(CC1S/C(=N/N=Cc2ccco2)NC1=O)Nc1ccccc1 (stereo unspecified)	/	/	/	6	/
CSc1nc(-c2ccco2)nn1C(=O)Cc1ccccc1	3	-5	0	/	5
SMILES	RecA splice inh	Mtb betalactam	PfHsp40 rescue	Mtb hypoxia inh	CCHFV vOTU inh
Cc1onc(-c2c(Cl)cccc2Cl)c1C(=O)n1nnc2ccccc21	37*	16	/	/	/
CCCCC(=O)NC(c1ccc(N(CC)CC)cc1)c1ccc2cccnc2c1O (stereo unspecified)	10	-9	129*	/	2
CC(CC(=O)Nc1cc(Cl)ccc1C)=NNC(=O)C(=O)N1CCCC1	/	/	/	-2	/
CCCCn1c(=O)c(C(=O)NCc2ccncc2)c(O)c2ccccc21	3	7	219*	2	9
Cc1onc(-c2ccccc2)c1C(=O)NNC(=O)c1ccccc1O	9	-1	68*	-5	-1
O=C(NCc1cccs1)C1CCN(S(=O)(=O)N2CCCC2)CC1	-3	0	33*	2	-22
